Values joined by “and” are separate entries in the source; they are usually repeats but may differ in a detail not shown here. Identical values can stand only once. Inconclusive results are not listed. A structure can be active in one record and inactive in another. Active and inactive are the calls of the source. Unless noted, calls follow the shape of the dose curve; as a rule, active = well fitted curve in the direction sought with a large enough effect in the repeat runs; inconclusive = weak or mixed curves; inactive = no such curve, though single readings can be large; an effect the other way counts as inactive or inconclusive.
What was measured:
[1] = qHTS assay to identify small molecule agonists of the androgen receptor (AR) signaling pathway in the presence of an antagonist - cell viability counter screen (AID 1259379); also: nearly all actives have a fitted effect of over 25% in size; also: potency is read from the fitted curve at half-maximal effect
Method in brief: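 MDA-kb2 cells (MMTV-luciferase, AR/GR), 3,000/well, 5 h attachment, then 3.0 µM nilutamide (final) and compounds at 15 concentrations. Viability by CellTiter-Fluor fluorescence after 16 h at 37 °C, 0% CO2, in the reporter wells.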

[2] = qHTS assay to identify small molecule agonists of the estrogen receptor beta (ER-beta) signaling pathway - cell viability counter screen (AID 1259380); also: nearly all actives have a fitted effect of over 30% in size; also: potency is read from the fitted curve at half-maximal effect
Method in brief: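 ER-beta-UAS-bla HEK293T cells in medium with 2% charcoal-stripped FBS, pre-incubated 6 hr, then treated 16 hr at 37C. Cytotoxicity read in the same wells by CellTiter-Glo luminescence after 30 min at room temperature.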

[3] = molecular target: Estrogen receptor (Homo sapiens) (UniProt P03372); test: qHTS assay to identify small molecule agonists of the estrogen receptor alpha (ER-alpha) signaling pathway in the presence of an antagonist (AID 1259383; calls by dose curve; also: nearly all actives have a fitted effect of over 15% in size; also: potency is read from the fitted curve at half-maximal effect; as to activation: top concentration of the series differs between compounds)
Method in brief: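 VM7Luc4E2 cells express endogenous full-length ER-alpha with an ERE-luciferase reporter and were hormone-deprived for 5 days. Compounds at 15 concentrations were added with 10.0nM ICI-182,780 for 22hr at 37C. Luminescence was read with ONE-Glo.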

[4] = molecular target: Thyrotropin receptor (Homo sapiens) (UniProt P16473); test: qHTS assay to identify small molecule antagonists of the thyroid stimulating hormone receptor (TSHR) signaling pathway (AID 1259385; calls by dose curve; also: nearly all actives have a fitted effect of over 20% in size)
Method in brief: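 TSHR-HEK293 cells were plated and held 18 h at 37C/5% CO2, then given compound plus Ro20-1724 and stimulated with TSH at 1.5 ng/mL final. After 30 min at room temperature, cAMP was detected with cAMP-d2/anti-cAMP-cryptate (1 h) by fluorescence.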

[5] = qHTS assay to identify small molecule agonists of the estrogen receptor alpha (ER-alpha) signaling pathway in the presence of an antagonist - cell viability counter screen (AID 1259386);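 also: cells exposed to compounds for 22 h at 37 °C before the viability read; nearly all actives have a fitted effect of over 30% in size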; also: potency is read from the fitted curve at half-maximal effect
Method in brief: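 Cell viability in VM7Luc4E2 cells (endogenous full-length ER-alpha) measured by CellTiter-Fluor fluorescence in the same wells as the luciferase screen. Cells pre-cultured 5 days in charcoal-stripped serum, then treated 22 h with compounds at 15 concentrations plus 10.0nM ICI-182,780.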

[6] = qHTS assay to identify small molecule antagonists of the progesterone receptor (PR) signaling pathway - cell viability counter screen (AID 1346798); also: nearly all actives have a fitted effect of over 50% in size; also: potency is read from the fitted curve at half-maximal effect
Method in brief: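 PR-UAS-bla HEK293T cells, 3,000/well in 2% charcoal-stripped FBS medium, dosed with compounds plus R5020 agonist and incubated 16 h at 37C. Viability then measured in the same wells by CellTiter-Glo luminescence after 30 min at RT.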

[7] = qHTS assay to identify small molecule agonists of the progesterone receptor (PR) signaling pathway - cell viability counter screen (AID 1346799; calls by dose curve; also: nearly all actives have a fitted effect of over 45% in size; also: potency is read from the fitted curve at half-maximal effect)
Method in brief: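 Counter screen in the PR-UAS-bla HEK293T wells (2% charcoal-stripped FBS, 16 h compound exposure at 37 C) after the bla read. CellTiter-Glo added, 30 min at room temperature, luminescence read as cell viability.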

[8] = qHTS assay to identify small molecule antagonists of the TGF-beta/Smad signaling pathway - cell viability counter screen (AID 1346824); also: nearly all actives have a fitted effect of over 50% in size; also: potency is read from the fitted curve at half-maximal effect
Method in brief: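 SBE-bla HEK 293T cells were plated overnight at 37 C, then given compounds in DMSO plus TGF-beta1 (added as 0.25 ng/mL solution) for 5 hr. After the bla read, CellTiter-Glo was added to the same wells and luminescence read after 30 min at room temperature.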

[9] = qHTS assay to identify small molecule agonists of the TGF-beta/Smad signaling pathway - cell viability counter screen (AID 1346829); also: nearly all actives have a fitted effect of over 45% in size; also: potency is read from the fitted curve at half-maximal effect
Method in brief: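 CellTiter-Glo luminescence readout; SBE-bla HEK 293T cells, overnight plating, compound 5 hr at 37 C/5% CO2, then bla substrate 2 hr RT, then CellTiter-Glo 30 min RT.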

[10] = qHTS assay to identify small molecule agonists of the TGF-beta/Smad signaling pathway (AID 1346859; active = well fitted activation curve with a large enough effect in the signal ratio in the repeat runs, not every such curve was filed as active; the % refers to the signal ratio; also: series mostly up to about 77 µM)
Method in brief: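 SBE-bla HEK293T cells plated overnight, then compound exposure for 5 h at 37 C. Beta-lactamase reporter read with LiveBLAzer B/G FRET substrate after 2 h at room temperature, fluorescence at 405 nm excitation, 460/530 nm emission.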

[11] = molecular target: Thyrotropin-releasing hormone receptor (Homo sapiens) (UniProt P34981); test: qHTS assay to identify small molecule antagonists of the thyrotropin-releasing hormone receptor (TRHR) signaling pathway (AID 1346877; active = well fitted inhibition curve with a large enough effect in the repeat runs, not every such curve was filed as active; also: potency is read from the fitted curve at half-maximal effect)
Method in brief: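 TRHR-expressing HEK293 cells loaded with calcium dye for 2 h at 37 C; compounds pre-incubated 5 min at room temperature before TRH challenge at 1 nM final. Intracellular calcium fluorescence read kinetically for 3 min; 15 concentrations in triplicate.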

[12] = molecular target: Thyrotropin-releasing hormone receptor (Homo sapiens) (UniProt P34981); test: qHTS assay to identify small molecule agonists of the thyrotropin-releasing hormone receptor (TRHR) signaling pathway (AID 1346891; calls by dose curve; also: potency is read from the fitted curve at half-maximal effect; as to activation: series mostly up to about 58 µM)
Method in brief: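 HEK293 cells expressing TRHR plated 18 h at 37 C/5% CO2, calcium dye-loaded 2 h at 37 C, then compound added (agonist mode); kinetic calcium fluorescence read 3 min at 1 s intervals; 15 concentrations in triplicate.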

[13] = molecular target: Androgen receptor (Homo sapiens) (UniProt P10275); test: qHTS assay to identify small molecule agonists of the androgen receptor (AR) signaling pathway in the presence of an antagonist (AID 1259381; calls by dose curve; also: nearly all actives have a fitted effect of over 15% in size)
Method in brief: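 MDA-kb2 cells carrying MMTV-luciferase (AR/GR responsive), 3,000 cells/well, co-treated with 3.0 uM nilutamide final. Compounds at 15 concentrations, 16 hr at 37C without CO2. Luciferase luminescence read after 30 min with ONE-Glo.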

[14] = qHTS assay to identify small molecule antagonists of the estrogen receptor beta (ER-beta) signaling pathway - cell viability counter screen (AID 1259382); also: nearly all actives have a fitted effect of over 55% in size; also: potency is read from the fitted curve at half-maximal effect
Method in brief: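 ER-beta-UAS-bla HEK293T cells in 2% charcoal-stripped FBS medium, treated with compound plus 1 nM 17-beta-estradiol for 16 h at 37C. Viability read by CellTiter-Glo luminescence after 30 min at room temperature in the same wells.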

[15] = qHTS assay to identify small molecule agonists or antagonists of the thyroid stimulating hormone receptor (TSHR) signaling pathway - wild type cell line counter screen (AID 1259384; calls by dose curve)
Method in brief: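 Wild-type HEK293 cells were plated 18 h at 37 C/5% CO2, pin-dosed with compound plus Ro20-1724 medium, held 30 min at room temperature, then given cAMP-d2 and anti-cAMP-cryptate; fluorescence was read after 1 h. Fifteen concentrations, triplicate.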

[16] = molecular target: Progesterone receptor (Homo sapiens) (UniProt P06401); test: qHTS assay to identify small molecule agonists of the progesterone receptor (PR) signaling pathway (AID 1346784; calls by dose curve; also: nearly all actives have a fitted effect of over 30% in size; also: potency is read from the fitted curve at half-maximal effect)
Method in brief: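 PR-UAS-bla HEK 293T cells (beta-lactamase reporter under UAS) in 2% charcoal-stripped FBS, dosed with 23 nL compound after 6 hr, incubated 16hr at 37C. LiveBLAzer B/G FRET substrate added, fluorescence read after 2 hours.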

[17] = molecular target: Progesterone receptor (Homo sapiens) (UniProt P06401); test: qHTS assay to identify small molecule antagonists of the progesterone receptor (PR) signaling pathway (AID 1346795; active = well fitted inhibition curve with a large enough effect in the signal ratio in the repeat runs, not every such curve was filed as active; the % refers to the signal ratio; also: potency is read from the fitted curve at half-maximal effect)
Method in brief: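 PR-UAS-bla HEK293T cells with beta-lactamase reporter under UAS control, in 2% charcoal-stripped FBS, treated with compounds plus 1 nM promegestone (R5020, final) for 16 hr at 37C. Read-out: FRET beta-lactamase substrate fluorescence after 2 hr at room temperature.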

[18] = Human pregnane X receptor (PXR) small molecule agonists, qHTS cell viability counter screen (AID 1346977); also: nearly all actives have a fitted effect of over 50% in size; also: potency is read from the fitted curve at half-maximal effect
Method in brief: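 PXR-Luc HepG2 cells (2,000/well, 5% charcoal-stripped FBS) preincubated 5 hr, then exposed to compounds 24 hr at 37 C. Viability read in the same wells by CellTiter-Fluor fluorescence, reagent added at 23 hr, 1 hr incubation.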
% is scaled to controls: 0 for no effect and ±100 for the full control effect.

Estrogen receptor (Homo sapiens), sequence (P03372 whole entry, looked up): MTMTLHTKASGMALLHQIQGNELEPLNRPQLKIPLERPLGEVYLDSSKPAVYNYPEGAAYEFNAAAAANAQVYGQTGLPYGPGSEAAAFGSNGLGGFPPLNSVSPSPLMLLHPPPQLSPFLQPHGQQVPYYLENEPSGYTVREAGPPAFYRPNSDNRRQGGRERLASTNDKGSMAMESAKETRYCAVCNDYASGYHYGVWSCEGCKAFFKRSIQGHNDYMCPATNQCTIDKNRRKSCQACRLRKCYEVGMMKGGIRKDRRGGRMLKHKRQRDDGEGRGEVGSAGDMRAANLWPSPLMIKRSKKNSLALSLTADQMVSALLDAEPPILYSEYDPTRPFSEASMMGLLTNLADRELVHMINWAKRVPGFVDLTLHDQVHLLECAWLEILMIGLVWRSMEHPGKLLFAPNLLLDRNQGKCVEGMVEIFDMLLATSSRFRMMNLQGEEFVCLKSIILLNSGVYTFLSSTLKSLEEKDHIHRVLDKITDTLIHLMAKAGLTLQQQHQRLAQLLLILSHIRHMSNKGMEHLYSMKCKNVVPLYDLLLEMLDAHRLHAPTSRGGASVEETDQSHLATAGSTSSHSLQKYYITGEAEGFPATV
Thyrotropin-releasing hormone receptor (Homo sapiens), sequence (P34981 whole entry, looked up): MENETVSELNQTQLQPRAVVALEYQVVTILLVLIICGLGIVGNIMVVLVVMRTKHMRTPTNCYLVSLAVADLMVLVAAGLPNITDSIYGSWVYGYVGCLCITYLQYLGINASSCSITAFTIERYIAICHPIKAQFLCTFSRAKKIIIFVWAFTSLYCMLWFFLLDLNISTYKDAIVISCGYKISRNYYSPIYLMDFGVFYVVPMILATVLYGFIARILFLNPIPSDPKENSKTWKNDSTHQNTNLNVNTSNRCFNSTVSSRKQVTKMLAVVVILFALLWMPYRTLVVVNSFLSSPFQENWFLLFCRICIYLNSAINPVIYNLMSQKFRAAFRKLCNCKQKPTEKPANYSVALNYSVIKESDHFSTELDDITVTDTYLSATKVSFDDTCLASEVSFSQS
Androgen receptor (Homo sapiens), sequence (P10275 whole entry, looked up): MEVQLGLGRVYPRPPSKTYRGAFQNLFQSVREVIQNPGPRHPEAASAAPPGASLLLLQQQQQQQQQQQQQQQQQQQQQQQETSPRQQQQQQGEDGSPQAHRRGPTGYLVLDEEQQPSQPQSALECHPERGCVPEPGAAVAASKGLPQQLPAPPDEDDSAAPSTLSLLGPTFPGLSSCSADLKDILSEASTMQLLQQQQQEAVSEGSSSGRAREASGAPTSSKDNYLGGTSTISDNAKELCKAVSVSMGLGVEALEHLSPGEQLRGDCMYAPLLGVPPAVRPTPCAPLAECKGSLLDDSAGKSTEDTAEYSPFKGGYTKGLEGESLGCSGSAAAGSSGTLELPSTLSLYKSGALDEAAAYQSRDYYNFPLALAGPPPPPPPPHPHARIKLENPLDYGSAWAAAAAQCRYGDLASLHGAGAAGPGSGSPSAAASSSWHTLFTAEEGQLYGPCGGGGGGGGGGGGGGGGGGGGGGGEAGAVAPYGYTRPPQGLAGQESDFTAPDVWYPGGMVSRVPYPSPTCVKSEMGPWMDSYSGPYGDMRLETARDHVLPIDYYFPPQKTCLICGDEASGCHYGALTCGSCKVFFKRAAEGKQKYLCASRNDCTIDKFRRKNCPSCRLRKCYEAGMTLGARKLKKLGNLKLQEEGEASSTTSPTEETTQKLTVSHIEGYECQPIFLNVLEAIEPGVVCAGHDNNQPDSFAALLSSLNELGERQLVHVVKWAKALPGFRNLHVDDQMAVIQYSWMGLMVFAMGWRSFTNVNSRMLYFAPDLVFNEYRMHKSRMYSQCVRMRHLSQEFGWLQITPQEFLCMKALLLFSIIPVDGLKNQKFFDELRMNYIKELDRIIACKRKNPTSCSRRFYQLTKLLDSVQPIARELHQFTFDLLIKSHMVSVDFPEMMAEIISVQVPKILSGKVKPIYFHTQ
Thyrotropin receptor (Homo sapiens), sequence (P16473 whole entry, looked up): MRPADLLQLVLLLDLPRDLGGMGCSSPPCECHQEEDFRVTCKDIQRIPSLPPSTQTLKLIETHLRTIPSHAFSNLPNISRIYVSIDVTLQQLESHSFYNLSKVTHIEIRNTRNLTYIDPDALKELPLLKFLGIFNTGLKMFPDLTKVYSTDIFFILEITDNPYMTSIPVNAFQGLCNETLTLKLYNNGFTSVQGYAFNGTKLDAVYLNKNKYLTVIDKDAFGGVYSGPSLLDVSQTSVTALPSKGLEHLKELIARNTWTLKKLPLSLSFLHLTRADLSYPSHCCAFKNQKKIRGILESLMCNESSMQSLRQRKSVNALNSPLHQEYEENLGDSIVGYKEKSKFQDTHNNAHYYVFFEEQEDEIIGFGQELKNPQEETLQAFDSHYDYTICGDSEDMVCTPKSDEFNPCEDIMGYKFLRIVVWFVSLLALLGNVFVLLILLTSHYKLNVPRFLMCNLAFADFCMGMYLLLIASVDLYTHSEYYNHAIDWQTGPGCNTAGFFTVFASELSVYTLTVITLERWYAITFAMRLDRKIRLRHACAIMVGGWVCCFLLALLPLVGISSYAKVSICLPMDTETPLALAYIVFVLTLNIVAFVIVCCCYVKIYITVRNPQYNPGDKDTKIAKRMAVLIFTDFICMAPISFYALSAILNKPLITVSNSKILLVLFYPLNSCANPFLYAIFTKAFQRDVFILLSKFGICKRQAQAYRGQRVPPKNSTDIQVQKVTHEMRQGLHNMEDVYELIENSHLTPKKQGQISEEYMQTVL
Progesterone receptor (Homo sapiens), sequence (P06401 whole entry, looked up): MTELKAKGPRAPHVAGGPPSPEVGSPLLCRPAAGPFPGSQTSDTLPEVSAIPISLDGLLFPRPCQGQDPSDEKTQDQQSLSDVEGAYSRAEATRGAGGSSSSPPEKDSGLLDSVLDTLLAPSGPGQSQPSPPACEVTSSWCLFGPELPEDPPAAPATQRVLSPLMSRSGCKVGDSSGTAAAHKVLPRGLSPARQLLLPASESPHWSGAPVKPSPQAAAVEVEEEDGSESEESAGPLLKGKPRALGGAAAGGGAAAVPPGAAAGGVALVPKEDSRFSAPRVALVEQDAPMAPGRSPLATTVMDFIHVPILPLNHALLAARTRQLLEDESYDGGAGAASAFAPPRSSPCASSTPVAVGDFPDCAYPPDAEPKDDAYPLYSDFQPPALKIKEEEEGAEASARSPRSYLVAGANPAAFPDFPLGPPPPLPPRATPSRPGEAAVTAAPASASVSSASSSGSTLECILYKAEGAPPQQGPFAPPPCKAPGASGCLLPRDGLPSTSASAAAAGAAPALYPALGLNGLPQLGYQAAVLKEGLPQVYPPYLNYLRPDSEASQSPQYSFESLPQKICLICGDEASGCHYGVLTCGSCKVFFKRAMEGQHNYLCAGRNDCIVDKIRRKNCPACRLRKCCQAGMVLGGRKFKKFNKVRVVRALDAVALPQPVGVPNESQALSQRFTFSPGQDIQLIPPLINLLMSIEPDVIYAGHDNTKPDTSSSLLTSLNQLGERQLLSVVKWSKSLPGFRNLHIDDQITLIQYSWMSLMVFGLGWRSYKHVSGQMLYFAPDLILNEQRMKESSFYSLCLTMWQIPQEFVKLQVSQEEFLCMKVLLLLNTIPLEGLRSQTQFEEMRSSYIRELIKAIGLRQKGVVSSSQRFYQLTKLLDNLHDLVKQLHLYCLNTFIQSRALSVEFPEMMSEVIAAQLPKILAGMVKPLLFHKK

C=CC(=O)OCCCCOC(=O)C=C
inactive: Potency [2] | Potency [3] | Potency [4] | Potency [5] | Potency [6] | Potency [7] | Potency [8] | Potency [9] | outcome [10] | Potency [11] | Potency [12]
active: Potency [1] 54.5 µM

Nc1ccccc1C(=O)Oc1ccc2ccccc2c1
inactive: Potency [1] | Potency [13] | Potency [14] | outcome [15] | Potency [4] | Potency [16] | Potency [6] | Potency [7] | Potency [8] | Potency [9] | outcome [10] | Potency [11] | Potency [12] | Potency [18]
active: Potency [3] 2.17 µM | Potency [17] 30.6 µM

[Cd+2].[Cl-].[Cl-]
inactive: Potency [1] | Potency [9] | outcome [10]
active: Potency [2] 69.1 µM and 68.6 µM | Potency [14] 34.7 µM and 54.5 µM | Potency [5] 61.6 µM and 54.5 µM | Potency [6] 4.36 µM and 2.73 µM | Potency [7] 13.8 µM and 6.11 µM | Potency [18] 794 nM and 344 nM

CC(=O)[O-].[Tl+]
inactive: Potency [1] | Potency [6] | Potency [7] | Potency [8] | Potency [9] | outcome [10]
active: Potency [2] 2.75 µM | Potency [14] 38.8 µM | Potency [18] 27.5 µM

CC(C)CC(C)(c1ccc(O)cc1)c1ccc(O)cc1
active: Potency [2] 68.7 µM and 61.1 µM | Potency [14] 54.6 µM and 68.6 µM | Potency [17] 6.11 µM | Potency [18] 50.1 µM
inactive: Potency [1] | outcome [15] | Potency [4] | Potency [5] | Potency [9] | outcome [10] | Potency [12]

CN(C)C(=S)[S-].CN(C)C(=S)[S-].[Cu+2]
inactive: activation [10] -6.22% [at 15.8 µM]
active: Potency [1] 3.33 µM | Potency [2] 5.92 µM | Potency [14] 7.45 µM | Potency [5] 13.2 µM | Potency [6] 1.18 µM | Potency [7] 1.49 µM | Potency [8] 4.23 µM | Potency [9] 9.46 µM | Potency [18] 5.92 µM

O=C(CCl)C(Cl)Cl
inactive: Potency [3] | outcome [15] | Potency [4] | Potency [8] | Potency [9] | outcome [10] | Potency [11] | Potency [12]
active: Potency [1] 27.6 µM | Potency [2] 9.78 µM | Potency [6] 43.7 µM | Potency [7] 27.6 µM | Potency [18] 15.5 µM

CC(=O)[O-].CC(=O)[O-].O.O.[Cd+2]
active: Potency [2] 60.3 µM | Potency [14] 53.7 µM | Potency [5] 60.3 µM | Potency [6] 19.1 µM | Potency [7] 15.1 µM | Potency [18] 8.51 µM
inactive: Potency [1] | Potency [9] | outcome [10]

CC(=[OH+])/C=C(/C)[O-].CC(=[OH+])/C=C(\C)[O-].CC(=[OH+])/C=C(\C)[O-].[Al]
inactive: Potency [1] | Potency [2] | Potency [14] | Potency [3] | Potency [5] | Potency [16] | Potency [6] | Potency [7] | Potency [8] | Potency [9] | outcome [10] | Potency [18]

CN(C)S(=O)(=O)N(SC(F)(Cl)Cl)c1ccccc1
inactive: outcome [15] | Potency [5] | outcome [10] | Potency [12]
active: Potency [1] 30.6 µM | Potency [2] 38.6 µM | Potency [14] 54.5 µM | Potency [6] 61.1 µM | Potency [11] 12 µM | Potency [18] 24.3 µM

[Cl][Sn]([c]1ccccc1)([c]1ccccc1)[c]1ccccc1
active: Potency [1] 1.16 µM | Potency [14] 0.82 µM | Potency [5] 11.6 µM | Potency [6] 1.3 µM | Potency [7] 1.64 µM | Potency [8] 2.61 µM | Potency [9] 2.61 µM | Potency [18] 1.03 µM
inactive: activation [13] -10.8% [at 19 µM] | activation [3] -14.6% [at 19 µM] | cAMP activity change [15] 23.5% [at 18.9 µM]

c1cc[c]([Sb]([c]2ccccc2)[c]2ccccc2)cc1
inactive: Potency [1] | Potency [13] | outcome [15] | Potency [4] | Potency [5] | Potency [8] | Potency [9] | Potency [11] | Potency [12] | Potency [18]

BrC(Br)Br
inactive: Potency [1] | Potency [2] | Potency [14] | outcome [15] | Potency [4] | Potency [17] | Potency [6] | Potency [8] | Potency [9] | outcome [10] | Potency [18]
active: Potency [16] 7.7 µM

CCCCCCCCCCCCCCCC[N+](C)(C)C
inactive and 54.9 µM (active): Potency [9]
inactive and 27.5 µM (active): Potency [12]
inactive and 30.1 µM (active): Potency [11]
active: Potency [1] 29.5 µM and 48.6 µM and 26.6 µM | Potency [2] 9.34 µM and 24.3 µM and 11.9 µM | Potency [14] 23.5 µM and 54.5 µM and 23.7 µM | Potency [6] 29.8 µM | Potency [18] 61.1 µM
inactive: outcome [15] | Potency [4] | Potency [5] | Potency [16] | outcome [10]

CCN(CC)c1c([N+](=O)[O-])cc(C(F)(F)F)c(N)c1[N+](=O)[O-]
inactive: Potency [1] | Potency [13] | Potency [14] | Potency [3] | outcome [15] | Potency [16] | Potency [8] | Potency [9] | outcome [10] | Potency [11] | Potency [12] | Potency [18]

From PubChem BioAssay (Tox21)
